Compound activity (PubChem BioAssay)
A selection: hits, their analogues and other compounds. The true share with any hit is near 2.7%.
FID counter: compounds displacing fluorescent DNA intercalator, primary screen, artefact control for HCV NS3 helicase inhibitor project, biochemical, FID fluorescence. DNA fluorescent intercalator displacement. inhibition, % at 7.9 µM. 290,000 compounds, 0.17% hits. AID 1845, 2009; in the data active means inhibition above about 37%;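 further: 0% = vehicle and 100% = reference compound; higher means more ethidium bromide displaced from hairpin DNA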
PP5 primary: PP5 phosphatase inhibitors, primary screen, biochemical, fluorescence; Serine/threonine-protein phosphatase 5 (Homo sapiens), P53041; purified PP5c, OMFP substrate fluorescence; inhibition, % at 6.7 µM; 320,000 compounds, 0.18% hits;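 active means inhibition above the campaign's mean inhibition across all tested compounds plus 3 SD, cut at about 9.5% in these data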;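 further: 0% = DMSO only and 100% = 100 µM cantharidin control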
Target sequence (P53041 whole entry, looked up): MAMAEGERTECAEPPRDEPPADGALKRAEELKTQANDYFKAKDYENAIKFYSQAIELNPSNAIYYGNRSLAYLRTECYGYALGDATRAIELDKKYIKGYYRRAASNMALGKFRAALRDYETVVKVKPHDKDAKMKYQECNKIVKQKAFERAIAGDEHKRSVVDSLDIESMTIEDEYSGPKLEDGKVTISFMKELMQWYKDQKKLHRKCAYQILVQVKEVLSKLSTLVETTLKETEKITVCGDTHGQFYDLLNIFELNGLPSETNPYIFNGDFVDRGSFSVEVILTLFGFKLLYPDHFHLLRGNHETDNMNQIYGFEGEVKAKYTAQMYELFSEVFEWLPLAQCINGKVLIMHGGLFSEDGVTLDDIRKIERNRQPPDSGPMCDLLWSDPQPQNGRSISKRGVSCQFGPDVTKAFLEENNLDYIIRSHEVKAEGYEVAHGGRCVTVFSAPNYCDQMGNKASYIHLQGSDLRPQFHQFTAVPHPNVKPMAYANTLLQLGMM
ANO1 block: TMEM16A chloride channel inhibitors, primary screen, cell-based, HTS; normalized B-score (activity score, 25-100; higher = stronger inhibition) at 10 µM; HEK293 TMEM16A/YFP iodide influx fluorescence, ionomycin; Anoctamin-1 (Mus musculus), Q8BHY3; 310,000 compounds, 1.2% hits;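 active means ratio plate-corrected score three or more library SD toward inhibition, starting fluorescence score within five deviations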;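 further: score derived from kinetic fluorescence span divided by baseline fluorescence per well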
PP1 counter: PP1-alpha phosphatase inhibitors, primary screen, counter-screen for PP5 inhibitor project, biochemical, fluorescence, OMFP substrate, single point; purified PP1alpha; inhibition, % at 6.7 µM; 320,000 compounds, 0.9% hits;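 active means inhibition above the mean inhibition of all tested compounds plus 3 SD, computed separately for each screening campaign, cut at about 15% in these data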
TMEM16A act: TMEM16A chloride channel activators or potentiators, primary screen, cell-based, HTS | HEK293 TMEM16A/YFP-H148Q/I152L, iodide quench fluorescence; stronger effect = lower value | B-score at 10 µM | 340,000 compounds, 0.3% hits | Anoctamin-1 (Mus musculus), Q8BHY3 | AID 623877, 2012;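 active means fluorescence-ratio B-score plate-corrected deviation score at least 3 library SD below zero, with starting fluorescence score within 5 deviations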;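 further: channel opened by trigger with iodide after compound preincubation; score built on the fluorescence ratio of max minus min over baseline; more negative score means more quench and so TMEM16A activation or potentiation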
PREPL inhibitor: PREPL enzyme inhibitors, primary screen, biochemical, fluorescence polarization | Prolyl endopeptidase-like (Homo sapiens), Q4J6C6 | recombinant PREPL, fluorescence polarization activity-based probe | 320,000 compounds, 0.68% hits | inhibition, % at 5.96 µM; in the data active means inhibition above about 43%;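 further: 0% = enzyme with DMSO and 100% = wells lacking enzyme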
* marks the source's active call; other numbers are inactive results; i = inactive; nt = no result given.

SMILES	FID counter	PP5 primary	ANO1 block	PP1 counter	TMEM16A act	PREPL inhibitor
Cc1cc(Cl)ccc1OC(C)C(=O)Nc1ccccc1N1CCOCC1 (stereo unspecified)	-6	1	100*	1	-20*	12
Cc1cccc(N2CCN(C(=O)Cc3ccc(-n4c(=O)[nH]c5ccsc5c4=O)cc3)CC2)c1C	-33	1	i	3	i	-10
Cc1cccc(N(C)S(=O)(=O)c2c(C)[nH]c(C)c2C(=O)N2CCCC2)c1	-11	0	i	-2	i	10
O=C(NC(=S)Nc1ccc(-c2ccc(CO)o2)cc1)c1cccs1	-19	2	100*	9	i	-5
CCC1(C)Cc2c(C#N)c(N)sc(=S)c2CO1 (stereo unspecified)	-2	2	i	-1	-25*	4
O=C(CN1C(=O)COc2ccccc21)NCCCN1CCN(c2ccccc2F)CC1	37*	1	i	0	i	35
C=CCN(CC=C)CC(=O)Nn1c(C)ccc1C	nt	nt	nt	nt	i	nt
Cc1c(C(=O)OCc2nc3ccsc3c(=O)[nH]2)oc2ccccc12	nt	-2	nt	-3	i	-2
Cc1csc2c(N3CCN(C(=O)Nc4ccccc4)CC3)ncnc12	-26	-1	25*	0	i	4
CC(C)=C1C2CCC1C(C(=O)Nc1cc(C)cc(C)c1)C2C(=O)O (stereo unspecified)	-1	-2	i	0	i	2
O=C(N[C@@H](Cc1ccccc1)C(=O)OCc1ccccc1)c1nc[nH]c1C(=O)NC(c1ccccc1)c1ccccc1	-10	5	i	17*	i	-1
CC(Sc1nnc2c(n1)[nH]c1ccccc12)C(=O)N(C)C1CCCCC1 (stereo unspecified)	-28	2	100*	6	i	13
CCOC(=O)/C(C(=Nc1ccccc1)Nc1ccccc1)=C(\C)O	-14	2	i	-3	i	-3
NS(=O)(=O)c1ccc(-c2ccc(/C=C3\SC(=S)N(C4CCS(=O)(=O)C4)C3=O)o2)cc1 (stereo unspecified)	-13	6	i	4	-5*	3
c1ccc(CN2CCC(Nc3nc(-c4ccccc4)nc4ccccc34)CC2)cc1	42*	5	i	7	i	-24
N#C/C(=C\c1ccc(-c2ccc(F)cc2)o1)C(=O)Nc1nc(-c2cccs2)cs1	-5	2	i	15*	i	8
O=C(O)c1ccc(C=NN=C2c3ccccc3-c3ccccc32)cc1	nt	nt	nt	nt	-4.8*	nt
CCS(=O)(=O)Nc1ccc(-c2nnc(SCC(=O)OC)o2)cc1	0	0	i	-2	i	25
Cc1cccc(NC(=O)C(=O)NCCc2c[nH]c3ccccc23)c1C	-1	1	i	-4	-5.6*	-22
CS(=O)(=O)n1nc(-c2ccc(Cl)cc2)nc1N	2	-4	i	-6	i	-15
CC(C)CN1C(=O)c2ccc(C(=O)Nc3ccccn3)cc2C1=O	-3	0	i	-1	i	4
Cc1cc(C(C#N)c2ccc(Cl)cc2)c(Cl)cc1NC(=O)c1cc(I)cc(I)c1O (stereo unspecified)	nt	-1	100*	11	i	23
CN(CC(=O)Nc1ccc(F)cc1)C(=O)C1CC(=O)N(Cc2ccccc2)C1 (stereo unspecified)	-4	-1	i	-4	i	2
CSC(=Nc1ccccc1)N=C(SCc1ccccc1)N(C)C	nt	nt	nt	nt	-13*	nt
N#C/C(=C\c1ccc(Sc2ccc(Cl)cc2)o1)c1nc2ccccc2[nH]1	-5	7	i	9	i	18
SMILES	FID counter	PP5 primary	ANO1 block	PP1 counter	TMEM16A act	PREPL inhibitor
Cc1nc(Nc2ccc(S(N)(=O)=O)cc2)sc1C(=O)Nc1ccccc1	-2	4	i	3	-8.9*	10
OC[C@@H]1CC[C@@H](Cc2ccc(-c3ccccc3)cc2)O1	nt	nt	nt	nt	i	nt
O=C1NC(Cc2ccccc2)c2nc3ccc(F)cc3c(=O)n2-c2cc(Cl)ccc21 (stereo unspecified)	nt	nt	nt	nt	nt	14
CCC1(C(=O)OC)NC(c2ccco2)C2C(=O)N(c3ccccc3)C(=O)C21 (stereo unspecified)	-5	2	i	0	-4.8*	0
O=C1CC(N2CCCN(C3CC(=O)N(c4ccc(F)cc4)C3=O)CC2)C(=O)N1c1ccc(F)cc1 (stereo unspecified)	-1	3	i	2	-8.6*	4
COc1ccc2c(c1OC)C(=O)N(c1cccc(C)c1)C2=O	-14	2	i	-1	-4.9*	5
Cc1ccc(OCC(=O)NNC(=O)Nc2ccc(Cl)cc2)c(Br)c1	nt	2	i	2	i	1
O=C(Nc1ccc(S(=O)(=O)N2CCOCC2)cc1)C1CC(=O)N(c2ccc(F)cc2)C1 (stereo unspecified)	-17	1	i	1	i	17
Cn1cc(Cl)c(/C(N)=N/OC(=O)c2ccccc2C(F)(F)F)n1	-4	-1	i	0	i	-3
CC1=NN(c2nc(-c3ccc(C)cc3)cs2)C(=O)C1N=Nc1ccc(C(N)=O)cc1 (stereo unspecified)	-1	1	i	1	-16*	15
O=c1oc(-c2ccco2)nc2sc3c(c12)CCCC3	-1	3	i	4	i	72*
CCN(CC)c1ccc(/C=N/NC(=O)c2cccc(N3CCCC3=O)c2)cc1	-14	0	i	-1	i	11
COc1cc(CNCc2ccccn2)ccc1OCc1ccc(Cl)c(Cl)c1	30	0	i	7	i	49*
Cc1ccc(OCC(=O)NNC(=S)NC(=O)c2ccc(Br)o2)c(C)c1	-12	nt	25*	nt	i	nt
CC(=O)NCCNC(=O)c1ccc(Sc2ccccc2)c([N+](=O)[O-])c1	1	1	i	-1	i	7
O=c1ccn(-c2cccc(C(F)(F)F)c2)nc1-c1ccn(-c2ccccc2F)n1	-25	5	i	4	i	19
Cc1cccn2c(=O)c(/C=C(\C#N)C(N)=O)c(N3CCN(c4cccc(Cl)c4)CC3)nc12	-32	nt	i	nt	i	nt
COc1cccc(CC(CC(=O)O)C(=O)Nc2cc(C)ccc2C)c1 (stereo unspecified)	-10	0	i	-2	i	3
